According to ChEMBL document CHEMBL4513216, “Probing the Open Global Health Chemical Diversity Library for Multistage-Active Starting Points for Next-Generation Antimalarials” (ACS Infect Dis, 2020):
About 8,600 (12%) of roughly 69,000 compounds showed an effect of 50% or more. This excerpt belongs to a sample that is enriched for strong results.

test system: Plasmodium berghei; assay: Screen against P. berghei liver stage (PbLuc), transformed with Luciferase, at 10uM; type: functional, HepG2; settings: tested at 10 uM

First: CCN(C)C(=O)Cn1c(-c2ccco2)nn(-c2ccccc2OC)c1=O
Second: COc1c(CNC(c2ccccc2F)c2nccn2C)c(C)nn1C (stereo not given)
The INHIBITION of the first is higher: 33.3% for the first, 2.95% for the second.

First: Cc1cccnc1C(=O)N1C[C@@H]2CC[C@H](Oc3cccc(F)c3)[C@@H]2C1
Second: O=C(Cc1cccc(F)c1)NCCNCc1cccnc1
The INHIBITION of the first is lower: 20.8% for the first, 33.3% for the second.

First: COCCN1CCC(NCc2ccc(F)cc2F)C1 (stereo not given)
Second: C=C(C)COc1ccccc1CN1CCC(C(=O)NCC)C1 (stereo not given)
The INHIBITION of the first is higher: 25.4% for the first, 3.06% for the second.

Compared with `CSCC(=O)N1CCc2c(cnc(C)c2-c2noc(-c3cc[nH]n3)n2)C1`, `Cc1ccc(C(=O)O)c(N2Cc3cnc(C(C)(C)C)nc3C2)n1` is lower in INHIBITION: 12.1% for the first, -7.27% for the second.

Compared with `O=C(Cc1ccc2c(c1)CCC2)N1CCN(c2cnccn2)CC1`, `CCN1C(=O)CCCC12CCCN(C(=O)c1cnccn1)C2` (stereo not given) is higher in INHIBITION: -46.4% for the first, 27.4% for the second.

Going from `O=C(CCCNC(=O)NCC1CCCO1)Nc1ccc(Cl)cc1` (stereo not given) to `O=C(Cc1cccs1)NCc1ccnc(C2CCCOC2)n1` (stereo not given), the INHIBITION rises from 25.8% to 53.8%.

First: CCOc1ccc(C(=O)NCCCNc2ncccn2)cc1
Second: Cc1cc(C)cc(C(=O)NCCCNc2ncccn2)c1
The INHIBITION of the first is lower: 41.5% for the first, 55.4% for the second.

Going from `COc1cc(OC)cc(C(=O)NCCCNc2ncccn2)c1` to `O=C(CCCNc1ncccn1)Nc1cc(C(F)(F)F)c[nH]c1=O`, the INHIBITION rises from -14.1% to 29.15%.

Going from `O=C(NCC(O)(c1ccco1)C1CC1)c1c(F)cccc1Cl` (stereo not given) to `CC(O)(CNC(=O)c1c(F)cccc1Cl)c1ccco1` (stereo not given), the INHIBITION rises from 46.7% to 55.6%.

Compared with `CC(O)(CNC(=O)c1c(F)cccc1Cl)C1CC1` (stereo not given), `Cc1cccc(NCC(=O)Nc2cc(F)ccc2F)c1C(N)=O` is lower in INHIBITION: 9.79% for the first, -33.7% for the second.

Going from `Cc1cc(Cl)ccc1NCc1ccc(C(=O)N(C)C)[nH]1` to `CC(=O)c1cc(CC(=O)NCc2ccc(CN(C)C)cc2)cs1`, the INHIBITION rises from 3.03% to 50.1%.

First: CCc1cnc(N2C[C@@H](NC(=O)c3cscn3)[C@H]3COC[C@H]32)nc1
Second: Cn1cc(CN2CC[C@H]3OCC[C@@H](C(=O)Nc4cnccn4)[C@@H]3C2)cn1
The INHIBITION of the first is lower: -82.5% for the first, 38.5% for the second.

Going from `CC(C)CN1CCC2(C=C(C(=O)N(C)C)c3ccccc32)CC1` to `CCN1CCC2(C=C(C(=O)N(C)C)c3ccccc32)CC1`, the INHIBITION rises from 30.3% to 41.2%.

Compared with `CC(C)N1CCC2(C=C(C(=O)N(C)C)c3ccccc32)CC1`, `CN1CCC2(C=C(C(=O)N(C)C)c3ccccc32)CC1` is higher in INHIBITION: -41.6% for the first, 63.8% for the second.

Compared with `CCC(=O)N1CCC2(C=C(C(=O)N(C)C)c3ccccc32)CC1`, `CCC(=O)N1CCC2(C=C(C(=O)N3CCCC3)c3ccccc32)CC1` is lower in INHIBITION: 53% for the first, 34.9% for the second.

Compared with `CC(C)COC(C)C(=O)NCCNC(=O)C(C)C` (stereo not given), `CC(CCNC(=O)N1CCC1)N(C)C(=O)OC(C)(C)C` (stereo not given) is lower in INHIBITION: 36.8% for the first, 8.18% for the second.

First: O=C(Cn1cc(Cl)cn1)N1CCCC(c2cc3ccccc3cn2)C1 (stereo not given)
Second: Cn1cc(C2CCCN2C(=O)c2cnc(-c3cccs3)s2)cn1 (stereo not given)
The INHIBITION of the first is lower: 24.4% for the first, 37.7% for the second.

Compared with `O=C(C1CC=CC1)N1CCCn2nnc(CNc3ncccn3)c2C1`, `CCOc1ncccc1NC(=O)NC1CCN(c2ncccn2)CC1` is lower in INHIBITION: 29.5% for the first, -19.9% for the second.

Going from `Fc1cccc(-n2ccc(CN3CCCC3Cn3cncn3)n2)c1` (stereo not given) to `c1ccc(Cc2nnc(CN3CCCC(Cn4cncn4)C3)o2)cc1` (stereo not given), the INHIBITION rises from -19.4% to -15.3%.

Going from `Cc1nc(C(=O)N2CCCC2c2cncc(CN3CCCC3)n2)co1` (stereo not given) to `O=C(c1cccc2ccnn12)N1CCC[C@H]1CN1CCCC1`, the INHIBITION rises from -33.6% to 19.8%.

Compared with `Cc1cc(C2CCCN2C(=O)c2cnn(C)c2)on1` (stereo not given), `Cc1cc(C2CCCN2Cc2nc3c(cnn3C)c(=O)[nH]2)on1` (stereo not given) is higher in INHIBITION: 0.8% for the first, 27.6% for the second.

First: CCN1C[C@H]2[C@@H](C1)N(C(=O)Cc1ccsc1)CC[C@H]2OC
Second: CCN1C[C@@H]2[C@@H](OC)CCN(C(=O)c3cc(C)nn3CC)[C@@H]2C1
The INHIBITION of the first is lower: -9.74% for the first, 84.1% for the second.

First: CCn1nc(C)cc1C(=O)N1CC[C@H](OC)[C@H]2CN(CC3CC3)C[C@H]21
Second: Cc1cc(C)n(C2CCCN(C(=O)c3ccc4c(c3)COC4)C2)n1 (stereo not given)
The INHIBITION of the first is lower: -6.39% for the first, 15.815% for the second.

First: CCC(C)NS(=O)(=O)c1ccc(C(=O)NC2(C#N)CCC2)cc1 (stereo not given)
Second: CS(=O)(=O)Cc1ccc(CNC(=O)N2CCC(C(N)=O)C2)cc1 (stereo not given)
The INHIBITION of the first is higher: 3.13% for the first, 2.97% for the second.

Going from `CC(C)c1cc(CN(C)C(=O)C(C)N2CCc3ccccc3C2)no1` (stereo not given) to `COCCc1noc(CN(C)C(=O)C(C)N2CCc3ccccc3C2)n1` (stereo not given), the INHIBITION falls from 63.1% to 2.29%.

Going from `CC(C(=O)N(C)Cc1noc(C2CCC2)n1)N1CCc2ccccc2C1` (stereo not given) to `CN(CC(=O)N(C)C1CCCCC1)Cc1nc2ccccc2c(=O)[nH]1`, the INHIBITION rises from 25.8% to 44.7%.

Compared with `O=C(C1CCOC1)N1Cc2ccccc2OC2(CCOCC2)C1` (stereo not given), `CCN1CCOCC2(CCCN(C(=O)c3cccc(O)c3)C2)C1` (stereo not given) is higher in INHIBITION: 12.8% for the first, 26% for the second.

First: CN(CCNC(=O)N1CCCC1)C(=O)OC(C)(C)C
Second: CCOC1CCN(C(=O)NCCN(C)C(=O)OC(C)(C)C)CC1
The INHIBITION of the first is lower: -30.5% for the first, 58.2% for the second.

Compared with `COCCN(Cc1ccoc1)S(=O)(=O)c1ccc(F)c(Cl)c1`, `COCc1nc(C(=O)NS(=O)(=O)c2ccc(Cl)cc2F)cs1` is lower in INHIBITION: -31.7% for the first, -64.25% for the second.

First: CC(=O)c1cc(CC(=O)NCc2ccc(F)cc2)cs1
Second: COc1ccc(CNC(=O)Cc2csc(C(C)=O)c2)cc1
The INHIBITION of the first is lower: -38.2% for the first, 33% for the second.

Compared with `CC(C)n1nc2c(cc1=O)CN(c1nc3ccccc3s1)CC2`, `CCn1nc2c(cc1=O)CN(c1nc3ccccc3s1)CC2` is higher in INHIBITION: 35% for the first, 37.7% for the second.

First: CCCn1nc2c(cc1=O)CN(CC(=O)N(C)c1nccs1)CC2
Second: CCn1nc2c(cc1=O)CN(CC(=O)N(C)c1nccs1)CC2
The INHIBITION of the first is lower: 9.56% for the first, 50.7% for the second.

First: CCCn1nc2c(cc1=O)CN(CCCN1CCCC1=O)CC2
Second: CCn1nc2c(cc1=O)CN(CC(=O)Nc1nccs1)CC2
The INHIBITION of the first is lower: 6.56% for the first, 18.2% for the second.

First: Cn1nc2c(cc1=O)CN(c1ncnc3ccsc13)CC2
Second: CCn1nc2c(cc1=O)CN(c1ncnc3ccsc13)CC2
The INHIBITION of the first is lower: 34.6% for the first, 93.6% for the second.

Going from `CC(C)n1nc2c(cc1=O)CN(c1ncnc3ccccc13)CC2` to `CC(C)n1nc2c(cc1=O)CN(c1ncnc3ccsc13)CC2`, the INHIBITION falls from 94.5% to 86.8%.

Going from `CCCn1nc2c(cc1=O)CN(c1ncnc3ccsc13)CC2` to `CN(C(=O)CN1CCc2nn(C)c(=O)cc2C1)c1nccs1`, the INHIBITION falls from 91.9% to 29%.

Going from `CC(C)n1nc2c(cc1=O)CN(Cc1nc3ccccc3o1)CC2` to `CC(C)n1nc2c(cc1=O)CN(Cc1nnc(C3CC3)o1)CC2`, the INHIBITION falls from 26.5% to -25.9%.

First: CCCc1c(C2CCOC(C)(C)C2)nc(N)c(C#N)c1-c1cnn(C)c1 (stereo not given)
Second: CN(Cc1ccc2c(c1)OCCO2)Cc1nc2c(cnn2C)c(=O)[nH]1
The INHIBITION of the first is lower: 4.15% for the first, 59.4% for the second.

Compared with `Cc1ccoc1C(=O)NCCS(=O)(=O)N1CCSCC1`, `Cc1ccc(-c2cc(CNC(=O)N3CCSCC3)on2)cc1` is lower in INHIBITION: 4.52% for the first, -5.25% for the second.

First: COc1cc(N2CCC3(CCCN(C(=O)c4cccnc4)C3)C2)ncn1 (stereo not given)
Second: Cc1cc(C)n2nc(C(=O)N3CCCC4(CNC(=O)O4)C3)cc2n1 (stereo not given)
The INHIBITION of the first is lower: 19.8% for the first, 27.4% for the second.

Going from `CC(=O)N[C@@H]1CN(C(=O)CC2CC2)C[C@H]1O` to `CC(=O)Nc1nc(C2CCN(C(=O)C3CCC3)CC2)cs1`, the INHIBITION falls from 49.9% to 36.7%.

First: Cc1ccc(-c2[nH][nH]c(=O)c2CCN)cc1
Second: CN(CCCOc1ccc(F)cc1)Cc1nc2c(cnn2C)c(=O)[nH]1
The INHIBITION of the first is higher: 44.9% for the first, 39.2% for the second.

Compared with `COc1cccc(Oc2nc(C)c(C(=O)O)s2)c1OC`, `Cc1cccc2cc(CO)c(N3Cc4cnc(C(C)(C)C)nc4C3)nc12` is higher in INHIBITION: 45.5% for the first, 91.2% for the second.

Going from `Cn1c(CN2CCC(N3CCNC3=O)CC2)cc(=O)n(C)c1=O` to `Cc1cc(C(=O)N2CCCC3(CNC(=O)O3)C2)c2c(C)nn(C)c2n1` (stereo not given), the INHIBITION rises from 29% to 54.1%.

First: CC(C)n1nc2c(cc1=O)CN(CC(=O)N(C)c1nccs1)CC2
Second: CC(C)Cc1ncc2c(n1)CN(c1nc3ccccc3cc1CO)C2
The INHIBITION of the first is lower: 17.1% for the first, 33.9% for the second.

First: c1csc(CN2C[C@@H]3OCCN(CC4CCCO4)[C@@H]3C2)c1 (stereo not given in full)
Second: O=C(NCc1ccnc(C2CCCOC2)n1)c1cccs1 (stereo not given)
The INHIBITION of the first is lower: -21.5% for the first, 33.5% for the second.

First: Cc1ccsc1C(=O)NCc1ccnc(C2CCCOC2)n1 (stereo not given)
Second: O=C(c1n[nH]c2c1CN(C1CCOC1)CC2)N1CCCC1 (stereo not given)
The INHIBITION of the first is lower: 5.1% for the first, 12.4% for the second.

First: O=C1NCC2(CCCN(C(=O)c3c[nH]nc3C3CCCCC3)C2)O1 (stereo not given)
Second: CN(CC(=O)N(C)C1CCCCC1)Cc1nc2c(cnn2C)c(=O)[nH]1
The INHIBITION of the first is lower: 31.8% for the first, 55.4% for the second.

Compared with `COCC1CC2(CCN(C(=O)c3ccco3)CC2)CN1C(C)C` (stereo not given), `CN(CC(=O)N1CCCC1)Cc1nc2c(cnn2C)c(=O)[nH]1` is higher in INHIBITION: 17.4% for the first, 64% for the second.

Going from `CC(C)CN(C)Cc1nc2c(cnn2C)c(=O)[nH]1` to `CC(C)CCN(C)Cc1nc2c(cnn2C)c(=O)[nH]1`, the INHIBITION falls from -14.935% to -21.05%.

Compared with `CN(CCOc1cccc(F)c1)Cc1nc2c(cnn2C)c(=O)[nH]1`, `CN(Cc1cccc(F)c1)Cc1nc2c(cnn2C)c(=O)[nH]1` is lower in INHIBITION: 55.2% for the first, 23.7% for the second.

First: CN(Cc1ccc2c(c1)OCO2)Cc1nc2c(cnn2C)c(=O)[nH]1
Second: CCN(Cc1ccc2c(c1)OCO2)Cc1nc2c(cnn2C)c(=O)[nH]1
The INHIBITION of the first is higher: 13.9% for the first, -6.14% for the second.

In the case of `CCN(CC)C(=O)CN(C)Cc1nc2c(cnn2C)c(=O)[nH]1`, the INHIBITION is reported as 37.2%.
